Experimental data from PubChem BioAssay (NCI).
The panel holds about 79,000 compounds, 15% with a hit somewhere; the sample as a whole holds those more often. Activity calls are given as the source filed them. Rule as the data show it: active = growth inhibition above about 70%; inactive = the rest.

Legend:
[1] = NCI Yeast Anticancer Drug Screen. Data for the rad50 strain (AID 155);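 also: 0% = growth of vehicle-only cultures of the same strain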; conditions: S. cerevisiae rad50 strain growth inhibition, stronger effect = higher value
How it was run: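 Genetically altered yeast (DNA repair pathway); compound treatment; growth inhibition vs vehicle ctrl.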

[2] = NCI Yeast Anticancer Drug Screen. Data for the mec2-1 strain (AID 157); conditions: S. cerevisiae mec2-1 strain, stronger effect = higher value
How it was run: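 mec2-1 yeast strain, carrying an alteration in DNA damage repair or cell cycle control, was exposed to compounds; growth inhibition was measured relative to vehicle-treated controls.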

[3] = NCI Yeast Anticancer Drug Screen. Data for the sgs1 mgt1 strain (AID 161);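 also: 0% = growth of cultures given vehicle only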; conditions: S. cerevisiae sgs1 mgt1 strain, stronger effect = higher value
How it was run: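 Yeast cells carrying a defined DNA-repair defect were exposed to test compounds. Growth inhibition was measured relative to vehicle-treated controls.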

[4] = NCI Yeast Anticancer Drug Screen. Data for the cln2 rad14 strain (AID 165);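 also: 0% = growth equal to vehicle treated cultures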; conditions: S. cerevisiae cln2 rad14 strain, stronger effect = higher value
How it was run: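 Yeast carrying cln2 and rad14 alterations (cell cycle control and DNA damage repair) were exposed to compounds. Growth inhibition was measured against vehicle-treated controls.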

[5] = NCI Yeast Anticancer Drug Screen. Data for the bub3 strain (AID 167); conditions: S. cerevisiae bub3 mutant strain, stronger effect = higher value
How it was run: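 Yeast carrying a defined mutation is treated with each compound, and growth is compared with that of vehicle-exposed cells to give inhibition.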

[6] = NCI Yeast Anticancer Drug Screen. Data for the mlh1 rad18 strain (AID 175); conditions: S. cerevisiae mlh1 rad18 strain growth inhibition, stronger effect = higher value
How it was run: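 Growth inhibition of the yeast strain was measured after compound exposure and expressed relative to vehicle-treated controls. The strain carries defined defects in DNA damage repair.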

[7] = at 5.0 µM (retest, dose inferred, filed as 0.5)
[8] = at 50.0 µM (retest, dose inferred, filed as 5.0)

Measured: growth inhibition

c1ccc2c(c1)c1cccc3c4c5ccccc5c5cccc(c2c13)c54
active: [4]; at 50.0 µM 78.1%
inactive: [1]; [7] -1% | [1]; [8] -1% | [1]; at 50.0 µM 1.9% | [2]; [7] -2% | [2]; [8] 0% | [2]; at 50.0 µM 15.7% | [3]; [7] -2% | [3]; [8] -1% | [3]; at 50.0 µM 11.4% | [4]; [7] 1% | [4]; [8] -5% | [5]; [7] 0% | [5]; [8] 1% | [5]; at 50.0 µM -1.25% | [6]; [7] -3% | [6]; [8] -2% | [6]; at 50.0 µM 14.6%

CCC(C)N1CN(c2ccccc2)C2(CCN(CC3COc4ccccc4O3)CC2)C1=O (centres undefined)
inactive: [1]; [7] 1% | [1]; [8] -7% | [1]; at 50.0 µM -5.3% | [2]; [7] -5% | [2]; [8] 1% | [2]; at 50.0 µM 4.4% | [3]; [7] 18% | [3]; [8] 9% | [3]; at 50.0 µM 18.2% | [4]; [7] 11% | [4]; [8] 13% | [4]; at 50.0 µM 8.65% | [5]; [7] 9% | [5]; [8] 32% | [5]; at 50.0 µM 66.7% | [6]; [7] -26% | [6]; [8] 6% | [6]; at 50.0 µM 12.6%

CC(Cc1ccccc1)[N+](=O)[O-] (centres undefined)
active: [1]; [8] 70% | [1]; at 50.0 µM 79%
inactive: [1]; [7] 8% | [2]; [7] 0% | [2]; [8] 6% | [2]; at 50.0 µM -12.9% | [3]; [7] 2% | [3]; [8] 7% | [3]; at 50.0 µM -8.2% | [4]; [7] 3% | [4]; [8] -3% | [4]; at 50.0 µM -19.6% | [5]; [7] 7% | [5]; [8] 27% | [5]; at 50.0 µM -6.9% | [6]; [7] -1% | [6]; [8] 10% | [6]; at 50.0 µM 12.1%

N#CC(C#N)=Cc1ccc([N+](=O)[O-])s1
inactive: [1]; [7] -83% | [2]; [7] -45% | [3]; [7] -42% | [4]; [7] -53% | [5]; [7] -66% | [6]; [7] -83%
active: [1]; [8] 98% | [1]; at 50.0 µM 99.6% | [2]; [8] 99% | [2]; at 50.0 µM 99.6% | [3]; [8] 98% | [3]; at 50.0 µM 99.2% | [4]; [8] 98% | [4]; at 50.0 µM 98.5% | [5]; [8] 98% | [5]; at 50.0 µM 99.3% | [6]; [8] 97% | [6]; at 50.0 µM 99.2%

BrCc1ccc2ncccc2c1
inactive: [1]; [7] 5% | [2]; [7] 4% | [3]; [7] 6% | [4]; [7] 11% | [5]; [7] 3% | [6]; [7] 1%
active: [1]; [8] 98% | [1]; at 50.0 µM 98.5% | [2]; [8] 99% | [2]; at 50.0 µM 98.9% | [3]; [8] 98% | [3]; at 50.0 µM 99% | [4]; [8] 99% | [4]; at 50.0 µM 98.5% | [5]; [8] 99% | [5]; at 50.0 µM 99% | [6]; [8] 99% | [6]; at 50.0 µM 98.5%

CC/C(=C\c1ccc(Cl)cc1)[N+](=O)[O-]
inactive: [1]; [7] 34% | [1]; at 50.0 µM 13.1% | [2]; [7] 12% | [2]; at 50.0 µM -3.1% | [3]; [7] 14% | [3]; at 50.0 µM 53.1% | [4]; [7] 7% | [4]; at 50.0 µM -5.45% | [5]; [7] 25% | [5]; at 50.0 µM 4.95% | [6]; [7] 13% | [6]; at 50.0 µM 8.15%
active: [1]; [8] 99% | [2]; [8] 99% | [3]; [8] 99% | [4]; [8] 99% | [5]; [8] 99% | [6]; [8] 99%

CC/C(=C(/CC)c1ccc(OP(N)(=O)N(CCCl)CCCl)cc1)c1ccc(OP(N)(=O)N(CCCl)CCCl)cc1 (centres undefined)
inactive: [1]; [7] 18% | [1]; [8] 33% | [1]; at 50.0 µM 17.1% | [2]; [7] -5% | [2]; [8] 26% | [2]; at 50.0 µM 5.6% | [3]; [7] 2% | [3]; [8] 42% | [3]; at 50.0 µM 34.7% | [4]; [7] 3% | [4]; [8] 31% | [4]; at 50.0 µM -9.95% | [5]; [7] 29% | [5]; [8] 34% | [5]; at 50.0 µM 0.1% | [6]; [7] 26% | [6]; [8] 51% | [6]; at 50.0 µM 66.8%

CCCOc1ccc(/C=C/[N+](=O)[O-])cc1N
inactive: [1]; [7] 58% | [2]; [7] 52% | [3]; [8] -8% | [4]; [7] 17% | [5]; [7] 34% | [6]; [7] 49%
active: [1]; [8] 99% | [1]; at 50.0 µM 99.2% | [2]; [8] 99% | [2]; at 50.0 µM 99.5% | [3]; [7] 78% | [3]; at 50.0 µM 99.5% | [4]; [8] 99% | [4]; at 50.0 µM 98.9% | [5]; [8] 99% | [5]; at 50.0 µM 99.5% | [6]; [8] 99% | [6]; at 50.0 µM 99.3%
